# Experiments:
# Assay in all cases: DAPPL (digital affinity profiling via proximity ligation, sequencing); 10 mM Tris-HCl pH 7.5, 50 mM NaCl, 1 mM DTT, 4% glycerol, room temperature, 30 min; GST-TFs on glutathione beads, 16-mer random dsDNA library, 0.1% formaldehyde crosslink after washing; high values mean tight binding
# FEV = biological target: T1, FEV (Homo sapiens, UniProt Q99581 1-238); conditions: protein: recombinant; tags: N-terminal GST; dsDNA, one strand shown
# T1 sequence: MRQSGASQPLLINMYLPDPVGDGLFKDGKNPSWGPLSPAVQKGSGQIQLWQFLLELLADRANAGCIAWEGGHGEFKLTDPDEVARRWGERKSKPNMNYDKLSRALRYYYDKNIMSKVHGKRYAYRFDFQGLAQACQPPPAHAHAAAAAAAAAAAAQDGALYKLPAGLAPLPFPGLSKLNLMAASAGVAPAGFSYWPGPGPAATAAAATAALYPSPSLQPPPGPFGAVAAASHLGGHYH
# Procedure, shortened: (§1)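 After expression in yeast as GST fusions, human transcription factors were bound to glutathione beads, DNA-barcoded and mixed with a tag-only sample. The pools were incubated with 200 nmole of a 16-mer random double-stranded DNA library in Tris/NaCl/DTT/glycerol buffer (30 min, room temperature), washed and crosslinked with 0.1% formaldehyde. Proximity ligation with BsaI/T4 ligase ran for 1 h at 37 °C, before PCR amplification and sequencing on an Illumina NextSeq500. Binding signal is a hexamer's read frequency for a factor divided by its frequency for the tag-only sample.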
# ETV5 = ETV5 (Homo sapiens, UniProt P41161 1-510); conditions: protein: recombinant; tags: N-terminal GST; dsDNA, one strand shown
# Chain of ETV5 (P41161 whole entry): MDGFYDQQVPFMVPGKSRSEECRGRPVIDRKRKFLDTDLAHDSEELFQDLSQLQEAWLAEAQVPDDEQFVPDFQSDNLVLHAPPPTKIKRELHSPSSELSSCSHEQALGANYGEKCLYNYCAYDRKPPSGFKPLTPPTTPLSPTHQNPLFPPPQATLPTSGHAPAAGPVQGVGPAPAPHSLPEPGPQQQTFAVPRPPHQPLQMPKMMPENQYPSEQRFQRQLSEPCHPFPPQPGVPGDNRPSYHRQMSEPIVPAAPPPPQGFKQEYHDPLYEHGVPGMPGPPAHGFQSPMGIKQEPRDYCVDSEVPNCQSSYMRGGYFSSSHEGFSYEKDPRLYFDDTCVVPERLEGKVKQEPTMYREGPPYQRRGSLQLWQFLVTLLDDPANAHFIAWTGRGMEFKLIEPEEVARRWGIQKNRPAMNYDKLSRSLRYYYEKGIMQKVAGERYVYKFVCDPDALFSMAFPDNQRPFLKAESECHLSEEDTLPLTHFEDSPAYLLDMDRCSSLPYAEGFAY
# Procedure, shortened: as §1
# HSF1 = HSF1 (Homo sapiens, UniProt Q00613 1-529); conditions: protein: recombinant; tags: N-terminal GST; chain copies: 3; dsDNA, one strand shown
# Chain of HSF1 (Q00613 whole entry): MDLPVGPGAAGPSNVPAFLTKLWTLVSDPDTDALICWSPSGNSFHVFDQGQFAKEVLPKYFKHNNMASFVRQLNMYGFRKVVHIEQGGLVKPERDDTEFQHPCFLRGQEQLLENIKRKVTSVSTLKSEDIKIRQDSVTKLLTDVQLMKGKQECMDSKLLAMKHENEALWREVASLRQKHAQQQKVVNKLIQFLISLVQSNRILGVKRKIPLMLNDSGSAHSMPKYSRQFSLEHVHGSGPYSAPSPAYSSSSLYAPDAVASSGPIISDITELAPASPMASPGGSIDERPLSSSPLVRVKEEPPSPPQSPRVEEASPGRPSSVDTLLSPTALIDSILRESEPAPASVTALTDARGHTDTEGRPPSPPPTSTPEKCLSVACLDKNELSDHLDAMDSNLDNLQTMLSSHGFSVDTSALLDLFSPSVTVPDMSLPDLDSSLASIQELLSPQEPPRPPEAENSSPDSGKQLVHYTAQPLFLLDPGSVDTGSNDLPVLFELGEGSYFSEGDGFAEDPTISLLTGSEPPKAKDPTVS
# Procedure, shortened: as §1
# SPIC = biological target: T2, SPIC (Homo sapiens, UniProt Q8N5J4 1-248); conditions: protein: recombinant; tags: N-terminal GST; dsDNA, one strand shown
# T2 sequence: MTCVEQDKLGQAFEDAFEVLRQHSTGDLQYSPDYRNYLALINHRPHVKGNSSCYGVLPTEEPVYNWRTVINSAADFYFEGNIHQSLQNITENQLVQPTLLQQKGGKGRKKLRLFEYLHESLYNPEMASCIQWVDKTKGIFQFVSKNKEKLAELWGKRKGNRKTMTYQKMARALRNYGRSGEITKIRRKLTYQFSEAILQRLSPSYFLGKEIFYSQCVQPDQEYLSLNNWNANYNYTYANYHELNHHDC
# Procedure, shortened: as §1
# ELF4 = ELF4 (Homo sapiens, UniProt Q99607 1-663); conditions: protein: recombinant; tags: N-terminal GST; dsDNA, one strand shown
# Chain of ELF4 (Q99607 whole entry): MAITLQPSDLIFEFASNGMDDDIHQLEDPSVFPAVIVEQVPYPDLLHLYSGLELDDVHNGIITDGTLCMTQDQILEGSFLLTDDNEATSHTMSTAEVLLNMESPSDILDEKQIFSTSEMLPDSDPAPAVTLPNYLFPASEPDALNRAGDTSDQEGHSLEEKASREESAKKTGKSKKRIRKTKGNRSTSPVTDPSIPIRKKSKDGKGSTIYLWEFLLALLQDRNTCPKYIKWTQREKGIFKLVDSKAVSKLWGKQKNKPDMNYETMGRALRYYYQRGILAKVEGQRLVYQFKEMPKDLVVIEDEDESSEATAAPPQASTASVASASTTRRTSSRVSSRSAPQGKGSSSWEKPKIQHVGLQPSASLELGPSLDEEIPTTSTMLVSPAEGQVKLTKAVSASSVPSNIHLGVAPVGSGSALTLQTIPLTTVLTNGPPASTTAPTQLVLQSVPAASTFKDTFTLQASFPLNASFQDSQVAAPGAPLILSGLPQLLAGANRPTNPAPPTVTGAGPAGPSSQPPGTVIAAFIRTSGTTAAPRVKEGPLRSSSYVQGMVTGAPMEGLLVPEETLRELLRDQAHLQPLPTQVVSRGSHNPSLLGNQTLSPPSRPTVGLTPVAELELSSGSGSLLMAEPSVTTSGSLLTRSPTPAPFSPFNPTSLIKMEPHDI
# Procedure, shortened: as §1
# ELK4 = biological target: T3, ELK4 (Homo sapiens, UniProt P28324-2 1-405); conditions: protein: recombinant; tags: N-terminal GST; dsDNA, one strand shown
# T3 sequence: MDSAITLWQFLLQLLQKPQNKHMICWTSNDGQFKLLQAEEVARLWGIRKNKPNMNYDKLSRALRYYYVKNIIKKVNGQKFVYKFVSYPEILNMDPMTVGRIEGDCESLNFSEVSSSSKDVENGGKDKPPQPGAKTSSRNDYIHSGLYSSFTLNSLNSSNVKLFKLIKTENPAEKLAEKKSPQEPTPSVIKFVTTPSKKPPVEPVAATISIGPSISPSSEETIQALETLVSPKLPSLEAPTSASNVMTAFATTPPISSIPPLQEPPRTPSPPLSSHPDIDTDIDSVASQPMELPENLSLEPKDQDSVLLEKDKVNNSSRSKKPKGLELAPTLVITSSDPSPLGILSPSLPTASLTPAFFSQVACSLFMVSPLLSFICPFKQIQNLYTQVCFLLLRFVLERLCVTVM
# Procedure, shortened: as §1
# ETV2 = biological target: T4, ETV2 (Homo sapiens, UniProt O00321 1-342); conditions: protein: recombinant; tags: N-terminal GST; dsDNA, one strand shown
# T4 sequence: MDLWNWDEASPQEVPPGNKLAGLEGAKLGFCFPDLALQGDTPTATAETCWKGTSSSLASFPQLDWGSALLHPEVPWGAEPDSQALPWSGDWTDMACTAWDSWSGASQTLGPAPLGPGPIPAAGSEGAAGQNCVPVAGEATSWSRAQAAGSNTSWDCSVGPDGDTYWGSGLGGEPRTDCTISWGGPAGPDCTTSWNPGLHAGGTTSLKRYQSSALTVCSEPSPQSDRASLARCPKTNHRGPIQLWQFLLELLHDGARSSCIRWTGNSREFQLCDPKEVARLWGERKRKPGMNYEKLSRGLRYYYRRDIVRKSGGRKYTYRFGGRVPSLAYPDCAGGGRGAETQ
# Procedure, shortened: as §1
# ELF3 = biological target: T5, ELF3 (Homo sapiens, UniProt P78545 1-371); conditions: protein: recombinant; tags: N-terminal GST; dsDNA, one strand shown
# T5 sequence: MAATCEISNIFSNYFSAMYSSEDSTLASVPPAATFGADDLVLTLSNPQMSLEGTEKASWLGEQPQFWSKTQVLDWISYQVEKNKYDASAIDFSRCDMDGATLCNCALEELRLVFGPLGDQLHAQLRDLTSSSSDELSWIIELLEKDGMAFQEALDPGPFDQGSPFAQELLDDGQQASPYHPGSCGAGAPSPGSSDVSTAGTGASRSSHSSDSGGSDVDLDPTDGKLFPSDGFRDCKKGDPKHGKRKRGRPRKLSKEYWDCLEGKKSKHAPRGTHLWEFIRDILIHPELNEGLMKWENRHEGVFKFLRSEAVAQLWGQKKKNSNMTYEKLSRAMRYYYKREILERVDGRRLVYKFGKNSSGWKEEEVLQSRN
# Procedure, shortened: as §1
# CRX = CRX (Homo sapiens, UniProt O43186 1-299); conditions: protein: recombinant; tags: N-terminal GST; dsDNA, one strand shown
# Chain of CRX (O43186 whole entry): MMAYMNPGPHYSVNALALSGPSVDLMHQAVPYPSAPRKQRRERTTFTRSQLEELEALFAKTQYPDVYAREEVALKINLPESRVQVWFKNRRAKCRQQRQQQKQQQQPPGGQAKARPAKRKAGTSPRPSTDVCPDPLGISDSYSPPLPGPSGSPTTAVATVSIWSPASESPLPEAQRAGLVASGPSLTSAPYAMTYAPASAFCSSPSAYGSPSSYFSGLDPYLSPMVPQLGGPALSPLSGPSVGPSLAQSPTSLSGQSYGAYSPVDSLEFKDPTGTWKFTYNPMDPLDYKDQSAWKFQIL
# Procedure, shortened: as §1
# ETV1 = ETV1 (Homo sapiens, UniProt P50549 1-477); conditions: protein: recombinant; tags: N-terminal GST; dsDNA, one strand shown
# Chain of ETV1 (P50549 whole entry): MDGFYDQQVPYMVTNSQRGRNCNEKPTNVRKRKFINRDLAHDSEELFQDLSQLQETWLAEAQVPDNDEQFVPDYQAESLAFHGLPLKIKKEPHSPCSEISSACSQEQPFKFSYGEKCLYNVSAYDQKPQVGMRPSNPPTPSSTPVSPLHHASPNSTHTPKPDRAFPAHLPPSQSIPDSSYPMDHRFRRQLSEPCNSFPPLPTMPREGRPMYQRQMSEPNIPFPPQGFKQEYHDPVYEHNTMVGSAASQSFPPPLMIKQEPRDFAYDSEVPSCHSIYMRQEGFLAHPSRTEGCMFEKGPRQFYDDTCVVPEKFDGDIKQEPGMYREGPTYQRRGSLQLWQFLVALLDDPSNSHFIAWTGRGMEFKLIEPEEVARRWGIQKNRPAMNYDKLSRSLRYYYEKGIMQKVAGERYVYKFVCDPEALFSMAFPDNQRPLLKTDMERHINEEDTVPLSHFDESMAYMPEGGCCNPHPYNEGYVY
# Procedure, shortened: as §1
# ERF = biological target: T6, ERF (Homo sapiens, UniProt P50548 1-548); conditions: protein: recombinant; tags: N-terminal GST; dsDNA, one strand shown
# T6 sequence: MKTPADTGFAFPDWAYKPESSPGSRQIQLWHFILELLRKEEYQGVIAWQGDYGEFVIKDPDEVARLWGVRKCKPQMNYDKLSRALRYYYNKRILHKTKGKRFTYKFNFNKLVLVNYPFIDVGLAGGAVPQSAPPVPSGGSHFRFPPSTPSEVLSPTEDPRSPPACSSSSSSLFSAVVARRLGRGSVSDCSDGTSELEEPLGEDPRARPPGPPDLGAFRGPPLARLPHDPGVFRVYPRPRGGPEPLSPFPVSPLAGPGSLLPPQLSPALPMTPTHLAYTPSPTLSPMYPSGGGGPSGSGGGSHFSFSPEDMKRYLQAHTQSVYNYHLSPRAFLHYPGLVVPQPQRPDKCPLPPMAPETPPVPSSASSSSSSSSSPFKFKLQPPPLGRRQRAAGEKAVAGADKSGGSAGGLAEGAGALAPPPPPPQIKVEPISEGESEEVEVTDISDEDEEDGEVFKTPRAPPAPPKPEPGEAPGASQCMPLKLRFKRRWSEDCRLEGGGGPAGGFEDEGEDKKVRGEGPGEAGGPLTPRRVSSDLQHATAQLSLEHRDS
# Procedure, shortened: as §1
# ETV3L = biological target: T7, ETV3L (Homo sapiens, UniProt Q6ZN32 1-361); conditions: protein: recombinant; tags: N-terminal GST; dsDNA, one strand shown
# T7 sequence: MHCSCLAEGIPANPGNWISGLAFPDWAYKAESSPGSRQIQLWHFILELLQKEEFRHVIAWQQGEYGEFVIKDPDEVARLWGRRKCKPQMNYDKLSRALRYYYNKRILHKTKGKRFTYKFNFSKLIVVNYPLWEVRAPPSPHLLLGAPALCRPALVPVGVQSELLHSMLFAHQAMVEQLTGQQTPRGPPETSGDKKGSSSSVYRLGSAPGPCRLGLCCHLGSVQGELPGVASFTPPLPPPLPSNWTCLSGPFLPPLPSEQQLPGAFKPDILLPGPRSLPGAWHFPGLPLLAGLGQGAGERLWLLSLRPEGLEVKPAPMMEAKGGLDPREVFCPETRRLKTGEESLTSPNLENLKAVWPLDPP
# Procedure, shortened: as §1
# ETS2 = biological target: T8, ETS2 (Homo sapiens, UniProt P15036 1-469); conditions: protein: recombinant; tags: N-terminal GST; dsDNA, one strand shown
# T8 sequence: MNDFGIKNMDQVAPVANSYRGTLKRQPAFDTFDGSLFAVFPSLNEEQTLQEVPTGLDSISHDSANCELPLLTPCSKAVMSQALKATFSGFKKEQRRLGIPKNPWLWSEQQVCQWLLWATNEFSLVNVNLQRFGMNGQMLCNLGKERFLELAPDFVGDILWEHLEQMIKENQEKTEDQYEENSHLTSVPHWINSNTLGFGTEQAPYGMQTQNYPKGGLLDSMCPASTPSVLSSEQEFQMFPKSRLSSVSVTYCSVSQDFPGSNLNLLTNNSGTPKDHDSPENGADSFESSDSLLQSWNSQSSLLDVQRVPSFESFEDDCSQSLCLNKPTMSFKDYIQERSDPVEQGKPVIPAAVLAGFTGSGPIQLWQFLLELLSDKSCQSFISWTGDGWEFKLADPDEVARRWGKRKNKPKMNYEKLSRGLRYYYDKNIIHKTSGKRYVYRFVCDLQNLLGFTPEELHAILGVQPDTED
# Procedure, shortened: as §1
# SPDEF = biological target: T9, SPDEF (Homo sapiens, UniProt O95238 1-335); conditions: protein: recombinant; tags: N-terminal GST; dsDNA, one strand shown
# T9 sequence: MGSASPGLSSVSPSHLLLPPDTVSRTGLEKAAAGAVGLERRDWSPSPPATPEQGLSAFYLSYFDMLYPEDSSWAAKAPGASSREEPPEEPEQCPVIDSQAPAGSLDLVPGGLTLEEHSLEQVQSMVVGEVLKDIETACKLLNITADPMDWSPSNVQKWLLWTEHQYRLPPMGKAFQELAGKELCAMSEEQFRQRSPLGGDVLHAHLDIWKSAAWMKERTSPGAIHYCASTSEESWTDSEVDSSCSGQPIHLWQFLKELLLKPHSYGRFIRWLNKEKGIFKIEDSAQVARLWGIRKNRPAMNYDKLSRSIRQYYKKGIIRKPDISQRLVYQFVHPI
# Procedure, shortened: as §1
# ETV7 = biological target: T10, ETV7 (Homo sapiens, UniProt Q9Y603 1-341); conditions: protein: recombinant; tags: N-terminal GST; dsDNA, one strand shown
# T10 sequence: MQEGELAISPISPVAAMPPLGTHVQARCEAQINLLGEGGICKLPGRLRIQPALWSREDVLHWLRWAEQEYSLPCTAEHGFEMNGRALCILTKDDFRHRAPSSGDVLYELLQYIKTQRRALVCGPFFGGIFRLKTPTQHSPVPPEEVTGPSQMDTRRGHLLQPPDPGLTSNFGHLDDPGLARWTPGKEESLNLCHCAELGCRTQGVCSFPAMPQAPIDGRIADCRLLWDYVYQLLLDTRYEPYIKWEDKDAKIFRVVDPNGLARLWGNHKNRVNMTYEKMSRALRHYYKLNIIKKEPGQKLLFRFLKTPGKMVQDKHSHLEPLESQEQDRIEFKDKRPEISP
# Procedure, shortened: as §1
# ELF5 = biological target: T11, ELF5 (Homo sapiens, UniProt Q9UKW6-2 1-255); conditions: protein: recombinant; tags: N-terminal GST; dsDNA, one strand shown
# T11 sequence: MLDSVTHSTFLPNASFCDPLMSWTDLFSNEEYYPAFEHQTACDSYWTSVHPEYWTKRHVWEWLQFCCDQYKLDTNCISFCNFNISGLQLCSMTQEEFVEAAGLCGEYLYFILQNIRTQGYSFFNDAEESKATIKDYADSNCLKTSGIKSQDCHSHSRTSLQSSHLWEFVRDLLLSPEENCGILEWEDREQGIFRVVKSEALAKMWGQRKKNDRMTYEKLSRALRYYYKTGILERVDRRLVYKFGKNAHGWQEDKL
# Procedure, shortened: as §1
# ETV3 = biological target: T12, ETV3 (Homo sapiens, UniProt P41162-2 1-143); conditions: protein: recombinant; tags: N-terminal GST; dsDNA, one strand shown
# T12 sequence: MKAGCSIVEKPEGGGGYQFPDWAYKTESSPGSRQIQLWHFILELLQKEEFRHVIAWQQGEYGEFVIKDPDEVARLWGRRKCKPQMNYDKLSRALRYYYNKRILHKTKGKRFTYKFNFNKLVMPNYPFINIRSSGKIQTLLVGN
# Procedure, shortened: as §1
# ETV6 = ETV6 (Homo sapiens, UniProt P41212 1-452); conditions: protein: recombinant; tags: N-terminal GST; dsDNA, one strand shown
# Chain of ETV6 (P41212 whole entry): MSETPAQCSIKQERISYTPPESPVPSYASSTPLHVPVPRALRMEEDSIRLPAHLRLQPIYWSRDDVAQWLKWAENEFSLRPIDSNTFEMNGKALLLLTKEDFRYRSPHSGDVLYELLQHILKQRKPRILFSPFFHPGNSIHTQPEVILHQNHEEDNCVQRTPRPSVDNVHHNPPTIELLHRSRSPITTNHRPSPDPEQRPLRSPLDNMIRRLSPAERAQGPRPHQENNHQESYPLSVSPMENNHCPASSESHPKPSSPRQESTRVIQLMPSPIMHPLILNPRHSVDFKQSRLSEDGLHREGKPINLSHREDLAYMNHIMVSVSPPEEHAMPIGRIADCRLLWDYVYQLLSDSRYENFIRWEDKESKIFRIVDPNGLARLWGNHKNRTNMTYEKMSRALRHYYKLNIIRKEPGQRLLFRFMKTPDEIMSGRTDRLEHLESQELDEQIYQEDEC
# Procedure, shortened: as §1
sequence,measurement,setting,value
CTAGCA,binding signal,FEV,"1.27 fold enrichment (6-mer frequency, TF over GST control)"
same,binding signal,ETV5,"1.25 fold enrichment (6-mer frequency, TF over GST control)"
same,binding signal,HSF1,"2.11 fold enrichment (6-mer frequency, TF over GST control)"
same,binding signal,SPIC,"1.11 fold enrichment (6-mer frequency, TF over GST control)"
same,binding signal,ELF4,"1.3 fold enrichment (6-mer frequency, TF over GST control)"
same,binding signal,ELK4,"1.25 fold enrichment (6-mer frequency, TF over GST control)"
same,binding signal,ETV2,"1.35 fold enrichment (6-mer frequency, TF over GST control)"
same,binding signal,ELF3,"1.21 fold enrichment (6-mer frequency, TF over GST control)"
same,binding signal,CRX,"1.34 fold enrichment (6-mer frequency, TF over GST control)"
same,binding signal,ETV1,"1.24 fold enrichment (6-mer frequency, TF over GST control)"
same,binding signal,ERF,"1.21 fold enrichment (6-mer frequency, TF over GST control)"
same,binding signal,ETV3L,"1.28 fold enrichment (6-mer frequency, TF over GST control)"
same,binding signal,ETS2,"1.18 fold enrichment (6-mer frequency, TF over GST control)"
same,binding signal,SPDEF,"1.16 fold enrichment (6-mer frequency, TF over GST control)"
same,binding signal,ETV7,"1.33 fold enrichment (6-mer frequency, TF over GST control)"
same,binding signal,ELF5,"1.12 fold enrichment (6-mer frequency, TF over GST control)"
same,binding signal,ETV3,"1.18 fold enrichment (6-mer frequency, TF over GST control)"
same,binding signal,ETV6,"1.18 fold enrichment (6-mer frequency, TF over GST control)"
